The structures appear in SMILES notation. Among all 1,300 compounds or so, about 930 (72%) were called active. So high a share suggests a set chosen from earlier hits. These entries were drawn from the full list. Entries with a potency or affinity are not part of this list. Unmarked numbers belong to inactive results.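 Rule for the calls: active = fitted curve reaches 40% activation signal increase at or below the top valid tested concentration in every replicate test; inconclusive = replicate tests disagree in their calls; inactive = all replicate tests inactive, including effects opposite the expected signal rise.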

The nature of the assay: suppression of miR-122 activity, Renilla luciferase sensor – cell-based, Huh7 psiCHECK-miR122, cherry-pick, dose response (AID 652053). The following applies: Huh7 psiCHECK-miR122 Renilla luciferase reporter, 48 h; series mostly up to 35 µM; activation (miR-122 inhibition): at the top concentration. (In general: Reporter assays use an easily measured gene product as a stand-in for the process of interest.)
Regarding `C/C=C/c1ccc([C@H]2[C@@H](CO)N(c3nc(CC)cs3)[C@H]2CNC(C)C)cc1`, the “activation (miR-122 inhibition)” value is 9.8% [at 30 µM].
Turning to `Cc1cc(C)cc(NC2=NC3(CCCCC3)N=C(N)N2)c1`, the “activation (miR-122 inhibition)” value was 14.3%.
The figure for `C/C=C/c1ccc([C@H]2[C@H](CO)N(c3nc(CC)cs3)[C@H]2CNC(C)C)cc1` is 9.1%; for `Cc1cc(N/N=C/c2ccc(O)c(C)c2O)nc(-c2ccccc2O)n1` it is -28.8%.
Consider `CCC(=O)Nc1ccc(C(=O)Nc2cccc(C)n2)cc1`, for which the “activation (miR-122 inhibition)” value was -4.08%.
Then `C[C@@H]1CN([C@@H](C)CO)C(=O)Cc2cc(NC(=O)Nc3cccc4ccccc34)ccc2O[C@@H]1CN(C)C(=O)NC1CCCCC1`, with 16.7% [at 30 µM]; and `C[C@H](CO)N1C[C@H](C)[C@H](CN(C)C(=O)NC2CCCCC2)Oc2ccc(NC(=O)Nc3cccc4ccccc34)cc2CC1=O`, with -11.8%.
The figure for `C[C@H](CO)N1C[C@H](C)[C@@H](CN(C)Cc2ccncc2)Oc2ccc(NC(=O)Nc3cccc4ccccc34)cc2CC1=O` is 27.8%; for `CC(C)NC(=O)Nc1ccc2c(c1)CC(=O)N([C@H](C)CO)C[C@@H](C)[C@@H](CN(C)Cc1ccc(Oc3ccccc3)cc1)O2` it is -16%.
Then `COc1cccc(C(=O)Nc2cc([N+](=O)[O-])ccc2N2CCN(C)CC2)c1`, with 7.85%; and `COc1ccc(NC(C)=O)cc1NC(C)C(=O)Nc1cc(C(F)(F)F)ccc1N1CCOCC1` (stereo not drawn), with -5.66%.
For `Cc1nc2ccccc2n1S(=O)(=O)c1ccc(F)cc1`, the “activation (miR-122 inhibition)” value was -4.04%.
Consider `CC(C)n1c(/C=C/c2ccccc2)nc2ccccc21`, for which the “activation (miR-122 inhibition)” value is 14%.
In the case of `COc1ccc(S(=O)(=O)Nc2ccc3c(c2)COC3=O)cc1OC`, the “activation (miR-122 inhibition)” value is 9.2%.
Then `CC(=O)N1[C@H](CO)[C@H](c2ccc(C3=CCCCC3)cc2)[C@@H]1CNC(=O)CN(C)C`, with 24.4%.
In the case of `Cc1ccc(C)c(CSc2nnc(-c3cccnc3)o2)c1`, the “activation (miR-122 inhibition)” value is 10.5%.
Then `COc1ccc(OC)c(Nc2cc(C)nc3nc(C)nn23)c1`, with 6.54%; and `Cc1cc(OCC(O)CN2CCOCC2)cc(C)c1Cl` (stereo not drawn), with -7.28%.
`O=C(Nc1cccc([N+](=O)[O-])c1)c1ccc(CSc2ccccc2)cc1`: the “activation (miR-122 inhibition)” value is -5.05%.
For the molecule `Fc1ccc(-n2nnc(-c3nccs3)n2)cc1`, the “activation (miR-122 inhibition)” value is 9.99%.
The figure for `CCc1nc2sc3c(c2c(=O)n1NC(=O)CCl)CCCC3` is -23.5%.
Then `COc1ccc(CN(C)C[C@@H]2OCCCC[C@@H](C)Oc3ccc(NC(=O)c4ccccc4)cc3C(=O)N([C@H](C)CO)C[C@@H]2C)cc1`, with 26.6%; and `COc1cccc(N2CCN(C(=S)Nc3cccc(C)c3)CC2)c1`, with -9.75%; and `C/C=C/c1ccc([C@@H]2[C@@H](CO)N(c3nc(CC)cs3)[C@@H]2CNC(C)C)cc1`, with -14.1%.
Take `COc1ccc(CNC(=O)C(c2ccco2)N(C(=O)c2csnn2)c2cccc(C)c2C)cc1` (stereo not drawn): the “activation (miR-122 inhibition)” value is 14%.
Regarding `O=C(Oc1ccc(C(=S)N2CCOCC2)cc1)c1ccccc1F`, the “activation (miR-122 inhibition)” value is -11.9%.
Turning to `O=C(Oc1ccc(C(=S)N2CCOCC2)cc1)c1ccccc1`, the “activation (miR-122 inhibition)” value was -1.54%.
Turning to `O=C(Oc1ccc(C(=S)N2CCOCC2)cc1)c1ccc(F)cc1`, the “activation (miR-122 inhibition)” value is -4.16%.
For `COc1cc(C(=S)N2CCOCC2)cc(OC)c1OC(=O)c1ccc(F)cc1`, the “activation (miR-122 inhibition)” value is 2.77%.
Then `CCOC(=O)c1ccc(NS(=O)(=O)c2ccc3[nH]c(=O)[nH]c3c2)cc1`, with 15.1%; and `CCCNC(=O)NC[C@H]1[C@@H](c2ccc(C3=CCCC3)cc2)[C@@H](CO)N1C(C)=O`, with 56.5%; and `CCCNC(=O)NC[C@H]1[C@H](c2ccc(C3=CCCC3)cc2)[C@H](CO)N1C(=O)CC`, with 4.17%.
Then `CC(=O)N1[C@H](CO)[C@@H](c2ccc(C3=CCCCC3)cc2)[C@@H]1CNC(=O)CN(C)C`, with 2.05%; and `CCCNC(=O)NC[C@H]1[C@H](c2ccc(C3=CCCC3)cc2)[C@@H](CO)N1C(=O)CC`, with 18.1%.
Take `CCCNC(=O)NC[C@H]1[C@@H](c2ccc(C3=CCCC3)cc2)[C@H](CO)N1C(=O)CC`: the “activation (miR-122 inhibition)” value was 22.9%.
Take `CCC(=O)N1[C@H](CNC(=O)CN(C)C)[C@@H](c2ccc(C3=CCCC3)cc2)[C@@H]1CO`: the “activation (miR-122 inhibition)” value is 7%.
Regarding `CCCNC(=O)NC[C@@H]1[C@H](c2ccc(C3=CCCC3)cc2)[C@H](CO)N1C(=O)CC`, the “activation (miR-122 inhibition)” value was -2.66%.
For the molecule `CCCNC(=O)NC[C@@H]1[C@H](c2ccc(C3=CCCC3)cc2)[C@@H](CO)N1C(=O)CC`, the “activation (miR-122 inhibition)” value was -9.1% [at 30 µM].
Then `CN(C)Cc1cccc(-c2ccccc2)c1O`, with 17.8%; and `O=S(=O)(Nc1ccncc1)c1ccc(Cl)cc1`, with -7.92%.
On to `COc1cc(OC)c2c(-c3cccc(-c4ccc(N(C)C)cc4)c3)cc(=O)oc2c1`, for which the “activation (miR-122 inhibition)” value was 32.1%.
The figure for `COc1ccc(-c2cccc(-c3cc(=O)oc4cc(OC)cc(OC)c34)c2)cc1` is 8.47%.
Then `COc1cc(OC)c2c(-c3cccc(-c4ccc(O)cc4)c3)cc(=O)oc2c1`, with 5.68%.

Source of the values: PubChem BioAssay AID652053 (Broad Institute, 2013).
